Data published in the supplement of paper PMC11417369.
Over roughly 25,000 sequences, “ln(normalized median fluorescence intensity)” has its median near 9.7; the highest 2% begin near 11. This is one part of a sample in which the highest values are shown more often than they occur.

Test system: PfAP2-HC AP2 domain (GST-tagged)
Assay: gcPBM binding intensity (ln(normalized median fluorescence intensity)); higher = stronger DNA binding
Summary of the method: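 Binding intensity is the highest Masliner-normalised natural-log median intensity over replicate spots in either probe orientation. To obtain it, GST-tagged P. falciparum DNA-binding domains made in E. coli were incubated for 1 h on an Agilent 4 × 180k array of primer-extended double-stranded 36-bp intergenic genomic probes plus negative controls. Detection used Alexa488 anti-GST antibody with scanning at 488 nm.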

| Sequence | gcPBM binding intensity (ln) |
| --- | --- |
| ATAAAAATTGATTATACACACGCGCACCCACAACAA [CACACA_site3536] | 10.3 |
| AAAAAAATTTCACATTGTACTTTAATAATATACTAC [XGTACX_site7264] | 9.64 |
| TGCAGTCTGGAGAAAAGTACACAGTATCTGGTAGCT [XGTACX_site2013] | 9.58 |
| TTTGGCTAGTTAGGCCGTACATGTAAATAATATATA [XGTACX_site1138] | 9.47 |
| AAAAAAAAAGATCACACACACATAAATATAAACAAA [CACACA_site5285] | 10.9 |
| GCATAAGAAATAAATAGTACACACATAGACACACAC [XGTACX_site3095] | 11.3 |
| TTAATACCCAGACACACACACACAAAATAAAATACA [CACACA_site7968] | 11 |
| AATAAATATAAAAATGCACACACACTAATAAAAAAA [CACACA_site8201] | 11.4 |
| TATTAATTTTTTTTTTTTTTTTTTTTTTTTTTTTTT [CACACA_negctrl_site1329] | 9.26 |
| AAAAATAAAGAAACAGGTACGCATATATTAAGATAT [XGTACX_site8097] | 9.98 |
| TAAATAAATAAAAAAACACACATATAAATATAAATA [CACACA_site7815] | 9.93 |
| ATATAACAGAAACACACACACATATATATATATTAT [CACACA_site4140] | 11.3 |
| TTGGCATACAGACACACACACACACGCCCACATATA [CACACA_site6425] | 10.7 |
| TTTATTTTTATGGTCACACATATTTTTAAAACTATA [CACACA_site4372] | 9.77 |
| ATTATCAAAAAAAAAAAAAAAAAAAAAAAAAAAAAA [CACACA_negctrl_site1118] | 8.87 |
| TATTTCATAATAAATTGTACGCGTAGAAAACCATGA [XGTACX_site7506] | 9.99 |
| TTCATTTTCATATATTGTACAAAATTTTATAAGGTT [XGTACX_site4522] | 9.58 |
| TATTTAAAATAATGTGCAAAAGAATAAATAAATAAA [TGCATGCA_negctrl_site194] | 9.74 |
| AAAAAAAAAAAAAACACACACACACGCATACAAAAT [CACACA_site6794] | 10.6 |
| TTTCTAAGAAAAAAAAAAAAAAAAAAAAAGATACAA [GTGCAC_negctrl_site525] | 9.24 |
| ACAAAACATATATTCTGTACATATATAATGGTGACT [XGTACX_site6796] | 9.77 |
| ATAATTAACAAATACACACACACACCCCCACAAAAA [CACACA_site518] | 10.9 |
| GTATTTTTAAATGACACACACATATATATATATATA [CACACA_site1662] | 10.1 |

| Sequence | gcPBM binding intensity (ln) |
| --- | --- |
| ATATAATATACTTATTGTACTTATTTAAAATACTAA [XGTACX_site4266] | 9.58 |
| AGCATTTTAAAAGAAAAAAAAAAAAAAAAAAAAATA [GTGCAC_negctrl_site723] | 9.17 |
| AAAAAAAAAAAACACACACACATATATATATATATA [CACACA_site732] | 11.1 |
| AAAATACACAACATATATATATATATATATATATAT [XGTACX_negctrl_site21] | 9.62 |
| TATTATTTTTCATATGCATGCAAAAATAAAAAAATA [TGCATGCA_site350] | 9.31 |
| AAAAAAACAGAAAACACACAAATTATCTTATAATTA [CACACA_site6282] | 9.8 |
| ATATATATATATATTTATTCATATATTTTTTGTCTT [TGCATGCA_negctrl_site58] | 9.52 |
| AAAATAAAATAAAATACACACATACATACATACAAA [CACACA_site5366] | 10.2 |
| CAAAAAAACAAACACACACACACACCCATATATATA [CACACA_site3653] | 11.5 |
| ATAGTATACAGACACACACACACACCCATATATATA [CACACA_site1736] | 11.7 |
| TATGAAAAAATATATACACACATAATAAAGGTATAT [CACACA_site3737] | 9.9 |
| AACATACATAAACACACACACACACCCACACCCACA [CACACA_site8058] | 10.8 |
| TTTATTTATTAATACACACACACACCCCCACAAAAT [CACACA_site240] | 11.4 |
| TATATATAGAAACACACACACACACCCAAGCGTAGC [CACACA_site63] | 10.6 |
| AAAAAAAAAAAAAAAAGTACAAATTTAAAAATGTGT [XGTACX_site112] | 9.44 |
| ATTTTATTTTTTAAAGGTACAGTTACAGCTTATATA [XGTACX_site7513] | 9.51 |
| ATAATATAACAATACGCACACGTATACAAAAAAAAA [CACACA_site5703] | 9.99 |
| GCGAAATATTATTATAGTATACAAATACTTCTATGA [CACACA_negctrl_site197] | 9.51 |
| AAAAAGAAAATATATACACACCAAAAAAAAAAAAAA [CACACA_site5698] | 9.75 |
| AACTTTGGCAAACACACACACACACCCACACCCACA [CACACA_site588] | 10.5 |
| AAAAAAAAAAGAACCCGTACATAAATAATATATATA [XGTACX_site164] | 9.73 |
| TGTTTTTTATTTAATTGTACGAATTAAAAAAAATAA [XGTACX_site3009] | 9.1 |
| TATAAATAAAGACACACACACATATAAATAAATATA [CACACA_site7155] | 10.5 |

| Sequence | gcPBM binding intensity (ln) |
| --- | --- |
| AATTATATATTATAATGTACATATATATAACTATAC [XGTACX_site1865] | 9.67 |
| CACTAAAAGAAACACACACACACACCCATATATATA [CACACA_site4151] | 11 |
| CAATCAAAGAAACACACACACACCTAAACATAAAAG [CACACA_site2756] | 11.7 |
| ATATAAATATTCCACACACACACAAAAAAAAAAAAA [CACACA_site7678] | 11 |
| TATTTTTAATATTTTGCATGCAGTATTTTATAAAAT [TGCATGCA_site250] | 9.52 |
| TATGTGTTCAGTATTGCACACACACTCCAAAATAAA [CACACA_site8018] | 10 |
| AAAAGGAAAAATATCACACATATATATATATATATA [CACACA_site5586] | 9.69 |
| ATTATGCACCAACACACACACACACCCCTAAAAAAT [CACACA_site2568] | 10.8 |
| ATATATATATATATGTGTACATATATATATCATATG [XGTACX_site3126] | 9.68 |
| ATTAAACATACATATACACACACACCCACCCACCCA [CACACA_site8057] | 11 |
| TACTTAAAAAAAAAAAAAATAAATATTATGTATTAT [CACACA_negctrl_site138] | 9.36 |
| TTTTTTACATCCATAAAACTTTTTCTCTTTTAAAAT [CACACA_negctrl_site1745] | 9.43 |
| AAAAAATTAAAAATACGTACATATATACATATATAT [XGTACX_site4621] | 9.71 |
| ATATAAATATAGTGTGCACACACATAATATATATAT [CACACA_site8713] | 10.4 |
| TAAATCCGTTTGATGGGTACATACATACATACATAT [XGTACX_site8889] | 9.73 |
| AAATAATTTACTTAATGTACATATATATATATATAT [XGTACX_site8594] | 9.78 |
| TATATATATATAATATGTACATATATATATTCTTAA [XGTACX_site6154] | 9.49 |
| TATATATATATGTGTACACATTTGTCAGATTATATA [CACACA_site4813] | 9.79 |
| TTTTTTTTTTTTACATGTACTTATTTTAAATATAAA [XGTACX_site805] | 9.71 |
| TATACAGATGGACACACACACATAAATAAATATATA [CACACA_site4863] | 10.4 |
| AAAAATATAAACTGCACACACAAAAAAAAAAGAGAA [CACACA_site1367] | 10.3 |
| AGAAAATACACGCATACACACACACCCACCCACATA [CACACA_site8115] | 11.3 |
| TCTTTTTAAATATATACACACCGTGTCTACAGATAC [CACACA_site5784] | 9.88 |

| Sequence | gcPBM binding intensity (ln) |
| --- | --- |
| CATATATACTCATACACACACACACCGACACAGACA [CACACA_site5026] | 10.3 |
| AACTTGTATTTATACACACACACACTGTCTTTTTTT [CACACA_site7009] | 10.5 |
| ATAAAATGAAATATATGTACGCATCACTTGTTGAAC [XGTACX_site4530] | 9.72 |
| TATATATATATACCAACACACATACATATATATATA [CACACA_site8530] | 9.99 |
| CAATATTTTCATAGATGTACTTTGGACTTATTATAT [XGTACX_site4849] | 9.6 |
| AAAAAAATTAAACACACACACACATATATATATATA [CACACA_site4718] | 11.5 |
| CATTATAAGAAACACACACACATATATATATATATA [CACACA_site1051] | 10.1 |
| AAACAATTTTTTAAAAGTACTTGAAAATTGTGAAAT [XGTACX_site2461] | 9.63 |
| CAGAAATAGAGATACACACACACATATATTTATGTA [CACACA_site3968] | 11.3 |
| ATAATTTGGAAACACACACACACACCCACATATATA [CACACA_site2286] | 10.5 |
| AATATAAGGATATATACACACATAAATACATACATA [CACACA_site7859] | 9.99 |
| TATAGATACATATACACACACACACCGACATATATA [CACACA_site9138] | 10.8 |
| TTTCTTTTTTTTTTTTTTTCTTTTTTTTTTTTTTTC [CACACA_negctrl_site1025] | 9.2 |
| CACGCACGCAGACACACACACACACGCACATATATA [CACACA_site6303] | 10.6 |
| TCTTTTAAACAGTACACACACACATATATATATATA [CACACA_site924] | 10.7 |
| CATATATAAAAAAACACACACATATATATATATATA [CACACA_site1195] | 10.2 |
| AGATAAAAAAAGTACACACACACATATATATATATA [CACACA_site3072] | 10.4 |
| AAAAAACACGGACACACACACATATACATACATACA [CACACA_site5470] | 10.6 |
| ATAGACAGCGCACAAACACACAAACACGCACGCACA [CACACA_site6349] | 10.2 |
| TATAGATACCTATACACACACACACGGACATATATA [CACACA_site7585] | 10.8 |
| TATATATATATATACACACACACACCCATATATATA [CACACA_site2538] | 10.4 |
| AAATTCCACGAACACACACACATATAAATAAATAAA [CACACA_site6697] | 10.6 |
| ATTCATATGAAACACACACACACACCCATAAAAAAA [CACACA_site3246] | 10.5 |
